# SSB-PriA inh: inhibitors of Klebsiella pneumoniae PriA binding to SSB C-terminal tail, primary screen, biochemical, AlphaScreen | AlphaScreen SSBct-PriA binding, biotinylated peptide | hit rate 0.6% among 430,000 | PriA–SSB C-terminal tail interaction (Klebsiella pneumoniae) | inhibition, % at 33 µM | AID 1272365, 2023; in the data active = inhibition mostly above about 37%, no sharp cut-off; inactive = mostly below about 20%;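 also: plate controls were negative control peptide for no effect and reference peptide for full effect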
# Sa RN4220 lethal: growth inhibition of S. aureus RN4220, primary screen, OD600; 16 h; inhibition, % (concentration not given with the values); hit rate 0.33% among 330,000; in the data active = inhibition above about 85%;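 also: plate controls were untreated cells for no effect and reference antibiotic for full effect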
# Sa ugtP lethal: growth inhibition of ugtP-null S. aureus, primary screen, RN4220 ugtP deletion, OD600; growth inhibition, % (test concentration not listed); AID 1259309, 2017; 16 h; hit rate 0.54% among 330,000; in the data active = growth inhibition above about 68%;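 also: plate controls were untreated wells for no effect and antibiotic for full effect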
# Numbers without * were called inactive; · = no result shown; + = active, no number; ! = not confirmed by another sample. Shown are actives, neighbours in structure and some others; about 1% of the full set was active somewhere.
SMILES,SSB-PriA inh,Sa RN4220 lethal,Sa ugtP lethal
COc1ccc(C(=O)NCc2nnc(SCc3ccc(F)cc3)n2-c2ccccc2Cl)cc1,-6,·,·
Cn1c(=O)c2c(ncn2CN2CCC(Cc3ccccc3)CC2)n(C)c1=O,1,·,·
CCSc1ccccc1C(=O)Nc1nnc(Cc2cccs2)o1,40*,·,·
Cc1c(Cl)cccc1NC(=O)c1coc(NC(=O)C2CC2)n1,-10,·,·
O=[N+]([O-])c1cccc(S(=O)(=O)NCCCn2ccnc2)c1,53*,-5,-1
COc1ccc(NC(C)=CC(=O)c2ccccc2)cc1,-5,·,·
O=[N+]([O-])c1cc(Br)c(O)c(C=NNc2nc3ccccc3s2)c1,7,67,84*
CCC(=O)Nc1ccc2c(c1)N(C(C)=O)CC2,-12,·,·
CC(Cc1ccccc1)/[N+]([O-])=C\c1ccc(C(F)(F)F)cc1 (stereo not drawn),46*,·,·
CCCN1CCCc2cc(CCNC(=O)Cc3ccc(F)cc3)ccc21,73*,·,·
CCOc1ccc(NC(=O)CSc2nnc(-c3ccccn3)n2C)cc1,-10,5,-9
CCN(c1cccc(C)c1)C(C(=O)Nc1ccc(OC)cc1)c1cc2c(cc1[N+](=O)[O-])OCO2 (stereo not drawn),40*,11,7
O=C(c1ccco1)N(CCCn1ccnc1)c1nc2c(F)cccc2s1,72*,·,·
Cc1ccc(-n2ncc3c(=O)[nH]c(-n4nc(C)cc4NC(=O)COc4ccccc4F)nc32)cc1,-13,·,·
O=C(c1ccc2c(c1)OCO2)N1CCN(c2cnnc(N3CCOCC3)c2)CC1,-13,·,·
O=c1c(=O)n2c(nn1Cc1c(F)cccc1Cl)N(c1ccc(F)cc1)CC2,-15,·,·
O=C(c1cc(-c2cccs2)[nH]n1)N1CCN(c2cc3c(nn2)CCCC3)CC1,2,·,·
CC(C)N1CCc2c(sc(NC(=O)Cc3ccccc3)c2C(N)=O)C1,-1,-14,-3
O=c1c2cc(Cl)ccc2nc2sc(Nc3ccc(F)c(F)c3)nn12,-30,·,·
O=C(CSc1nc2c(sc3ncccc32)c(=O)n1Cc1cccs1)Nc1ccc(F)cc1Cl,-8,·,·
CO/N=C/c1ccc(N2CCN(C)CC2)c([N+](=O)[O-])c1,+,·,·
CCCOc1ccc(-c2csc(NC(=O)c3cc(C)no3)n2)cc1,-8,·,·
Nc1ccc(Cl)cc1C(=O)c1ccccc1,-4,11,-4
CC1CCCN(C2=C(NS(=O)(=O)c3ccc(Br)cc3)C(=O)c3ccccc3C2=O)C1 (stereo not drawn),0,·,·
CC(=O)c1ccc(C(=O)N(Cc2cccnc2)c2nc3cc(C)cc(C)c3s2)cc1,4,·,·
SMILES,SSB-PriA inh,Sa RN4220 lethal,Sa ugtP lethal
O=C(Nc1nc(-c2cccs2)c(C(=O)C(F)(F)F)s1)c1ccco1,-8,49,57
COc1ccc(Nc2nc(NN)nc(Nc3ccc(OC)cc3)n2)cc1,100*,6,-9
COc1ccc(CC(=O)NCCc2ccc3c(c2)CCCN3C)cc1,9,·,·
FC(F)(F)c1cnc(C(c2ccccc2)c2ncn[nH]2)c(Cl)c1 (stereo not drawn),-5,6,13
NC1=NC[C@@H](CC2CCCCC2)N1CCc1cc(C(F)(F)F)cc(C(F)(F)F)c1,-5,100*,100*
CC(=O)Nc1ccc2nc(NC(=O)CCSc3ccc(Cl)cc3)sc2c1,-4,·,·
COCCn1cc(NC(=O)Nc2cc(C)ccc2OC)c2ccccc21,37*,·,·
CCc1nc2n(n1)C(=O)C(C(c1ccc(F)c(F)c1)N1CCOCC1)S2 (stereo not drawn),1,·,·
CN(C)c1ccc(NC(=S)NC23CC4CC(CC(C4)C2)C3)cc1,45*,-3,-10
Cc1c(Cl)ccc2sc(N(CCCn3ccnc3)C(=O)c3ccco3)nc12,69*,·,·
CC(C)Oc1cccc(C(=O)NC(=S)Nc2cccc(NC(=O)c3ccccc3Cl)c2)c1,10,11,-15
COc1ccc(-c2ccc(/C=C3/C(=N)N4C(C)=CSC4=NC3=O)o2)c([N+](=O)[O-])c1,9,6,98*
Cc1ccc(C(=O)COC(=O)c2cc(C)nc3ccccc23)c(C)c1,-18,·,·
c1ccc(-c2nnc(SCc3nc4ccccc4[nH]3)n2Cc2ccco2)nc1,88*,6,6
O=C(Nc1nc2c(s1)CN(C(=O)c1ccc(Cl)s1)CC2)c1ccoc1,-5,·,·
CCCCC(CC)COC1(c2ccccc2)OC(=O)c2ccccc21 (stereo not drawn),-29,-4,86*
O=C(Nc1nnc(Cc2cccs2)o1)c1ccccc1Cl,3,·,·
CC(=O)Nc1cccc(NC(=O)CSc2nc(CC(=O)NCc3ccccc3Cl)cs2)c1,3,·,·
COc1cc(C(=O)Nc2ccncc2)cc(OC)c1OC,4,7,5
Nc1nn2c(-c3ccccc3)cc(=O)[nH]c2c1N=Nc1ccc(O)cc1,6,15,39
CCCCN1C(=N)N([C@@H](CCC)CN2CCC[C@H]2CN2C(N)=NC[C@@H]2Cc2ccccc2)C[C@H]1[C@H](C)CC,9,·,·
CCN(CC)c1ccc(C(=O)O)cc1,-6,6,3
CCOc1ccc(S(=O)(=O)Nc2cc(Cl)c(O)c3ccccc23)cc1,9,·,·
Nc1c(-c2ccccc2)nc(Cl)nc1-c1ccccc1,-19,2,8
O=C(CN1CCN(CC(O)C2CC2)CC1)NCC1CCCO1 (stereo not drawn),-18,·,·
SMILES,SSB-PriA inh,Sa RN4220 lethal,Sa ugtP lethal
Brc1ccc2c(c1)C(c1cccnc1)=NNC(c1cccs1)=N2,53*,1,-7
CCOC(=O)c1cc(=O)c2ccccc2n1C,0,·,·
O=C(NN=Cc1ccc[nH]1)c1cc2ccccc2cc1O,3,·,·
COc1ccccc1NC(=O)N1CCC(Oc2ccc(C)nn2)CC1,-17,·,·
CCCCCCCn1c(=O)c(C(=O)Nc2cnccn2)c(O)c2ccccc21,0,98*,98*
CCOc1ccc(Oc2ccc(NS(=O)(=O)c3cc(C(=O)O)ccc3Cl)cc2)cc1,7,0,1
CCc1cccc(C)c1N(C(=O)Cn1c(CO)nc2ccccc21)[C@@H](C)COC,-4,·,·
COc1ccccc1NC(=O)c1oc2cccnc2c1NC(=O)COc1ccc(C)cc1,-4,·,·
Cc1sc2ncnc(-n3ncc(C#N)c3N)c2c1-c1ccc(F)cc1,-7,·,·
Cc1ccc(N2C(=O)c3ccc(C(=O)N4c5ccccc5CC4C)cc3C2=O)cc1 (stereo not drawn),-3,·,·
Oc1ccc(CN2CCc3ccccc3C2)c2cccnc12,101*,24,14
CS(=O)(=O)N1CCN(c2ccc(-c3ccco3)nn2)CC1,-8,·,·
Cc1ccc(C=NN=Cc2ccc(C)cc2)cc1,-6,2,10
NNC(=O)c1nc[nH]c1C(=O)Nc1ccccn1,59*!,·,·
NC(=O)c1cc([C@@H]2CCCCN2C(=O)c2cc(=O)[nH]c3ccccc23)[nH]n1,-5,·,·
CC1C(c2ccccc2)OC(c2ccccc2Br)N1C (stereo not drawn),·,14,6
COc1ccc(O)c(C(=O)CC(=O)c2ccc(F)cc2)c1,0,·,·
Cc1ccc(S(=O)(=O)Nc2c(S(=O)(=O)c3ccc(C)cc3)c3nc4ccccc4nc3n2CCc2ccccc2)cc1,40,·,·

# Screens as filed in PubChem BioAssay.
